Common to all, as to assay: PBM; 200 nM protein, PBS
Conditions in all cases: dsDNA, one strand shown

Test [1] addresses HESX1 (Homo sapiens, UniProt Q9UBX0 95-180, R165K).
Test [2] deals with HOXA7 (Homo sapiens, UniProt P31268 116-202).
The target of test [3] is HESX1 (Homo sapiens, UniProt Q9UBX0 95-180).
For test [4], the target named is HESX1 (Homo sapiens, UniProt Q9UBX0 95-180, R109Q).
In test [5] the target is HESX1 (Homo sapiens, UniProt Q9UBX0 95-180, P111T).
The target of test [6] is HESX1 (Homo sapiens, UniProt Q9UBX0 95-180, F115L).
Sequence of HESX1 (Homo sapiens, UniProt Q9UBX0 95-180, F115L) (Q9UBX0 95-180 F115L): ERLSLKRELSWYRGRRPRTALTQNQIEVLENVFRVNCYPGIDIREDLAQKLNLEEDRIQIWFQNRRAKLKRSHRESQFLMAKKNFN
For test [7], the target named is HOXA7 (Homo sapiens, UniProt P31268 116-202, W177C).
Sequence of HOXA7 (Homo sapiens, UniProt P31268 116-202, W177C) (P31268 116-202 W177C): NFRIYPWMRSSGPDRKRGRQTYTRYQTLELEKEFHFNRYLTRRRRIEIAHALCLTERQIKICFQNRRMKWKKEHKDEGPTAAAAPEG
In test [8] the target is HOXC9 (Homo sapiens, UniProt P31274 178-260, K195R).
Sequence of HOXC9 (Homo sapiens, UniProt P31274 178-260, K195R) (P31274 178-260 K195R): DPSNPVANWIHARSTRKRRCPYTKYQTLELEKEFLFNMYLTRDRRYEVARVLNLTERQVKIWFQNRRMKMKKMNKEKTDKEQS
Test [9] deals with HOXC9 (Homo sapiens, UniProt P31274 178-260).
Sequence of HOXC9 (Homo sapiens, UniProt P31274 178-260) (P31274 178-260): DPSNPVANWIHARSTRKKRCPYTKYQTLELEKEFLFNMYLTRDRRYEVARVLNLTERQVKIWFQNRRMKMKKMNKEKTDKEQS
Test [10] concerns the target HOXC9 (Homo sapiens, UniProt P31274 178-260, R193K).
Test [11] concerns the target HOXC9 (Homo sapiens, UniProt P31274 178-260, R222W).
The target of test [12] is T1, VENTX (Homo sapiens, UniProt O95231 78-163, R121Q).
T1 sequence: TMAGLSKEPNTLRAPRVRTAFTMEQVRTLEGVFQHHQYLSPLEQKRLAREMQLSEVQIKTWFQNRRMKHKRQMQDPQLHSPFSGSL

The target of test [13] is T2, VENTX (Homo sapiens, UniProt O95231 78-163, Y115F).
T2 sequence: T1 sequence with Y38F, Q44R

Test [14] deals with NKX3-2 (Homo sapiens, UniProt P78367 192-278, P234S).
Sequence of NKX3-2 (Homo sapiens, UniProt P78367 192-278, P234S) (P78367 192-278 P234S): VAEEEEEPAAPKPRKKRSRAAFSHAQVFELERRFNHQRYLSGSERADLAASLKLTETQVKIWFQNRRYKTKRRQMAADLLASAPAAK
Test [15] has as its target NKX3-2 (Homo sapiens, UniProt P78367 192-278).
Test [16] concerns the target HOXA4 (Homo sapiens, UniProt Q00056 201-287, W262R).
Test [17] addresses HOXA4 (Homo sapiens, UniProt Q00056 201-287, R217L).
Test [18] concerns the target HOXA4 (Homo sapiens, UniProt Q00056 201-287).
The target in test [19] is HOXA4 (Homo sapiens, UniProt Q00056 201-287, W262F).
Sequence of HOXA4 (Homo sapiens, UniProt Q00056 201-287, W262F) (Q00056 201-287 W262F): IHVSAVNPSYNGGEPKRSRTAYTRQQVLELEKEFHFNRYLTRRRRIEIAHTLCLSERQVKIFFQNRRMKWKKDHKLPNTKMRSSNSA
The target of test [20] is T3, NKX2-4 (Homo sapiens, UniProt Q9H2Z4 175-261, P217L).
T3 sequence: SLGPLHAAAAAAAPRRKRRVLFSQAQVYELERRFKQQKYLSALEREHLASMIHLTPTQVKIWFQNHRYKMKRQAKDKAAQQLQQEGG

For test [21], the target named is T4, NKX2-4 (Homo sapiens, UniProt Q9H2Z4 175-261, T231S).
T4 sequence: T3 sequence with L43P, T57S

For test [22], the target named is T5, NKX2-4 (Homo sapiens, UniProt Q9H2Z4 175-261).
T5 sequence: T3 sequence with L43P

Test [23] concerns the target T6, NKX2-4 (Homo sapiens, UniProt Q9H2Z4 175-261, R246Q).
T6 sequence: T3 sequence with L43P, R72Q

The target of test [24] is HOXA2 (Homo sapiens, UniProt O43364 129-215, R185T).
Sequence of HOXA2 (Homo sapiens, UniProt O43364 129-215, R185T) (O43364 129-215 R185T): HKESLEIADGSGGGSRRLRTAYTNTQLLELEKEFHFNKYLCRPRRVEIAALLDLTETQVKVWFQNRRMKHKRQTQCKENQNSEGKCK
Test [25] has as its target HOXA2 (Homo sapiens, UniProt O43364 129-215, R185K).
Test [26] deals with HOXA2 (Homo sapiens, UniProt O43364 129-215, Y150S).
Sequence of HOXA2 (Homo sapiens, UniProt O43364 129-215, Y150S) (O43364 129-215 Y150S): as the sequence (O43364 129-215 R185T) above, with Y22S, T57R counted along it
Test [27] deals with HOXA2 (Homo sapiens, UniProt O43364 129-215).
Sequence of HOXA2 (Homo sapiens, UniProt O43364 129-215) (O43364 129-215): as the sequence (O43364 129-215 R185T) above, with T57R counted along it
The target in test [28] is T7, VENTX (Homo sapiens, UniProt O95231 78-163).
T7 sequence: T1 sequence with Q44R

Residue numbers refer to the chain shown, from its start.

Sequence of HESX1 (Homo sapiens, UniProt Q9UBX0 95-180, R109Q) (Q9UBX0 95-180 R109Q): as the sequence (Q9UBX0 95-180 F115L) above, with R15Q, L21F counted along it
Sequence of HOXA7 (Homo sapiens, UniProt P31268 116-202) (P31268 116-202): as the sequence (P31268 116-202 W177C) above, with C62W counted along it
Sequence of HESX1 (Homo sapiens, UniProt Q9UBX0 95-180, R165K) (Q9UBX0 95-180 R165K): as the sequence (Q9UBX0 95-180 F115L) above, with L21F, R71K counted along it
Sequence of HESX1 (Homo sapiens, UniProt Q9UBX0 95-180, P111T) (Q9UBX0 95-180 P111T): as the sequence (Q9UBX0 95-180 F115L) above, with P17T, L21F counted along it
Sequence of HESX1 (Homo sapiens, UniProt Q9UBX0 95-180) (Q9UBX0 95-180): as the sequence (Q9UBX0 95-180 F115L) above, with L21F counted along it
Sequence of HOXC9 (Homo sapiens, UniProt P31274 178-260, R222W) (P31274 178-260 R222W): as the sequence (P31274 178-260) above, with R45W counted along it
Sequence of HOXA4 (Homo sapiens, UniProt Q00056 201-287, W262R) (Q00056 201-287 W262R): as the sequence (Q00056 201-287 W262F) above, with F62R counted along it
Sequence of HOXA4 (Homo sapiens, UniProt Q00056 201-287) (Q00056 201-287): as the sequence (Q00056 201-287 W262F) above, with F62W counted along it
Sequence of HOXA4 (Homo sapiens, UniProt Q00056 201-287, R217L) (Q00056 201-287 R217L): as the sequence (Q00056 201-287 W262F) above, with R17L, F62W counted along it
Sequence of HOXC9 (Homo sapiens, UniProt P31274 178-260, R193K) (P31274 178-260 R193K): as the sequence (P31274 178-260) above, with R16K counted along it
Sequence of NKX3-2 (Homo sapiens, UniProt P78367 192-278) (P78367 192-278): as the sequence (P78367 192-278 P234S) above, with S43P counted along it
Sequence of HOXA2 (Homo sapiens, UniProt O43364 129-215, R185K) (O43364 129-215 R185K): as the sequence (O43364 129-215 R185T) above, with T57K counted along it

In the case of AGCTGCCT, the binding signal in the test with HESX1 [1] is 6.48 upbm affinity estimate (log intensity, higher = more binding, comparable within an allelic series); with HOXA7 [2], 8.26 upbm affinity estimate (log intensity, higher = more binding, comparable within an allelic series); with HESX1 [3], 6.48 upbm affinity estimate (log intensity, higher = more binding, comparable within an allelic series); with HESX1 [4], 6.53 upbm affinity estimate (log intensity, higher = more binding, comparable within an allelic series); with HESX1 [5] it was 6.48 upbm affinity estimate (log intensity, higher = more binding, comparable within an allelic series); with HESX1 [6], 6.43 upbm affinity estimate (log intensity, higher = more binding, comparable within an allelic series). For the same sequence, in the test with HOXA7 [7], the binding signal was 8.25 upbm affinity estimate (log intensity, higher = more binding, comparable within an allelic series).

Consider CCCGGCTC, for which the binding signal is 6.39 upbm affinity estimate (log intensity, higher = more binding, comparable within an allelic series) in the test with HESX1 [1]; 9.4 upbm affinity estimate (log intensity, higher = more binding, comparable within an allelic series) with HOXC9 [8]; 6.47 upbm affinity estimate (log intensity, higher = more binding, comparable within an allelic series) in the test with HESX1 [3]; 9.46 upbm affinity estimate (log intensity, higher = more binding, comparable within an allelic series) with HOXC9 [9]; 9.4 upbm affinity estimate (log intensity, higher = more binding, comparable within an allelic series) with HOXC9 [10]; 6.38 upbm affinity estimate (log intensity, higher = more binding, comparable within an allelic series) in the test with HESX1 [4]. The binding signal with HESX1 [5] is 6.47 upbm affinity estimate (log intensity, higher = more binding, comparable within an allelic series); in the test with HOXC9 [11], 9.63 upbm affinity estimate (log intensity, higher = more binding, comparable within an allelic series); in the test with HESX1 [6], 6.5 upbm affinity estimate (log intensity, higher = more binding, comparable within an allelic series).

In the case of CGATTATC, the binding signal with HESX1 [1] is 8.23 upbm affinity estimate (log intensity, higher = more binding, comparable within an allelic series); in the test with VENTX [12], 10.6 upbm affinity estimate (log intensity, higher = more binding, comparable within an allelic series); in the test with VENTX [13] it was 10.6 upbm affinity estimate (log intensity, higher = more binding, comparable within an allelic series); in the test with HESX1 [3], 8.64 upbm affinity estimate (log intensity, higher = more binding, comparable within an allelic series); in the test with HESX1 [6] it was 6.88 upbm affinity estimate (log intensity, higher = more binding, comparable within an allelic series).

With CCGTAGGC, the binding signal in the test with HESX1 [1] was 6.41 upbm affinity estimate (log intensity, higher = more binding, comparable within an allelic series); with HOXC9 [8] it was 9.73 upbm affinity estimate (log intensity, higher = more binding, comparable within an allelic series); in the test with HOXA7 [2], 8.48 upbm affinity estimate (log intensity, higher = more binding, comparable within an allelic series); with HESX1 [3] it was 6.44 upbm affinity estimate (log intensity, higher = more binding, comparable within an allelic series); with HOXC9 [9], 9.68 upbm affinity estimate (log intensity, higher = more binding, comparable within an allelic series); with HOXC9 [10], 9.78 upbm affinity estimate (log intensity, higher = more binding, comparable within an allelic series). Also, the binding signal with HESX1 [4] was 6.53 upbm affinity estimate (log intensity, higher = more binding, comparable within an allelic series); with HESX1 [5], 6.41 upbm affinity estimate (log intensity, higher = more binding, comparable within an allelic series); in the test with HOXC9 [11] it was 9.77 upbm affinity estimate (log intensity, higher = more binding, comparable within an allelic series); with HESX1 [6] it was 6.48 upbm affinity estimate (log intensity, higher = more binding, comparable within an allelic series); with HOXA7 [7] it was 8.4 upbm affinity estimate (log intensity, higher = more binding, comparable within an allelic series); with NKX3-2 [14] it was 10.5 upbm affinity estimate (log intensity, higher = more binding, comparable within an allelic series). For the same sequence, the binding signal in the test with NKX3-2 [15] is 10.4 upbm affinity estimate (log intensity, higher = more binding, comparable within an allelic series).

Consider AGGGTCCC, for which the binding signal is 6.51 upbm affinity estimate (log intensity, higher = more binding, comparable within an allelic series) in the test with HESX1 [1]; 9.9 upbm affinity estimate (log intensity, higher = more binding, comparable within an allelic series) with HOXA4 [16]; 6.48 upbm affinity estimate (log intensity, higher = more binding, comparable within an allelic series) in the test with HESX1 [3]; 9.79 upbm affinity estimate (log intensity, higher = more binding, comparable within an allelic series) with HOXA4 [17]; 9.74 upbm affinity estimate (log intensity, higher = more binding, comparable within an allelic series) with HOXA4 [18]; 6.45 upbm affinity estimate (log intensity, higher = more binding, comparable within an allelic series) with HESX1 [4]. Moreover, the binding signal with HESX1 [5] is 6.51 upbm affinity estimate (log intensity, higher = more binding, comparable within an allelic series); with HESX1 [6], 6.53 upbm affinity estimate (log intensity, higher = more binding, comparable within an allelic series); with HOXA4 [19] it was 9.78 upbm affinity estimate (log intensity, higher = more binding, comparable within an allelic series).

As to GAGCTGGC, the binding signal with HESX1 [1] was 6.31 upbm affinity estimate (log intensity, higher = more binding, comparable within an allelic series); with NKX2-4 [20], 9.65 upbm affinity estimate (log intensity, higher = more binding, comparable within an allelic series); in the test with HOXA7 [2], 8.29 upbm affinity estimate (log intensity, higher = more binding, comparable within an allelic series); in the test with NKX2-4 [21], 9.66 upbm affinity estimate (log intensity, higher = more binding, comparable within an allelic series); with NKX2-4 [22] it was 9.73 upbm affinity estimate (log intensity, higher = more binding, comparable within an allelic series); with HESX1 [3], 6.3 upbm affinity estimate (log intensity, higher = more binding, comparable within an allelic series). Besides, the binding signal was 9.66 upbm affinity estimate (log intensity, higher = more binding, comparable within an allelic series) in the test with NKX2-4 [23]; 6.49 upbm affinity estimate (log intensity, higher = more binding, comparable within an allelic series) in the test with HESX1 [4]; 6.25 upbm affinity estimate (log intensity, higher = more binding, comparable within an allelic series) with HESX1 [5]; 6.47 upbm affinity estimate (log intensity, higher = more binding, comparable within an allelic series) in the test with HESX1 [6]; 8.35 upbm affinity estimate (log intensity, higher = more binding, comparable within an allelic series) with HOXA7 [7].

As to TCCCCCCA, the binding signal with HESX1 [1] is 6.55 upbm affinity estimate (log intensity, higher = more binding, comparable within an allelic series); with HOXA4 [16], 9.6 upbm affinity estimate (log intensity, higher = more binding, comparable within an allelic series); in the test with HESX1 [3], 6.5 upbm affinity estimate (log intensity, higher = more binding, comparable within an allelic series); with HOXA2 [24], 7.32 upbm affinity estimate (log intensity, higher = more binding, comparable within an allelic series); in the test with HOXA4 [17], 9.7 upbm affinity estimate (log intensity, higher = more binding, comparable within an allelic series); with HOXA2 [25], 10.4 upbm affinity estimate (log intensity, higher = more binding, comparable within an allelic series). Moreover, the binding signal with HOXA4 [18] is 9.81 upbm affinity estimate (log intensity, higher = more binding, comparable within an allelic series); in the test with HESX1 [4], 6.55 upbm affinity estimate (log intensity, higher = more binding, comparable within an allelic series); in the test with HESX1 [5], 6.52 upbm affinity estimate (log intensity, higher = more binding, comparable within an allelic series); in the test with HESX1 [6] it was 6.55 upbm affinity estimate (log intensity, higher = more binding, comparable within an allelic series); in the test with HOXA2 [26], 10.2 upbm affinity estimate (log intensity, higher = more binding, comparable within an allelic series); in the test with HOXA4 [19], 9.56 upbm affinity estimate (log intensity, higher = more binding, comparable within an allelic series). Also, the binding signal with HOXA2 [27] was 7.41 upbm affinity estimate (log intensity, higher = more binding, comparable within an allelic series).

On to GCCAGCGA, for which the binding signal was 6.34 upbm affinity estimate (log intensity, higher = more binding, comparable within an allelic series) with HESX1 [1]; 8.16 upbm affinity estimate (log intensity, higher = more binding, comparable within an allelic series) with VENTX [12]; 8.16 upbm affinity estimate (log intensity, higher = more binding, comparable within an allelic series) with VENTX [28]; 8.18 upbm affinity estimate (log intensity, higher = more binding, comparable within an allelic series) with VENTX [13]; 6.55 upbm affinity estimate (log intensity, higher = more binding, comparable within an allelic series) with HESX1 [3]; 6.49 upbm affinity estimate (log intensity, higher = more binding, comparable within an allelic series) with HESX1 [4]. Besides, the binding signal is 6.48 upbm affinity estimate (log intensity, higher = more binding, comparable within an allelic series) with HESX1 [5] and 6.56 upbm affinity estimate (log intensity, higher = more binding, comparable within an allelic series) with HESX1 [6].

The values are drawn from paper PMC11006913.
